{"source": "PubChem BioAssay AID1259240", "about": "(Keith Lab, Institute of Cancer Science, University of …, 2017)", "note": "A number with no mark means an inactive call. The source made the active and inactive calls. No stated cut-off is given here; in the data, active means fold change mostly below about -2 (no sharp cut-off); inactive means mostly above about -1.8."}
{"experiment": "TERT promoter activity modulators, primary screen, cell-based, luciferase reporter, human (AID 1259240)", "details": "A2780 TERT promoter luciferase reporter, 16 h; at 20 µM, fold versus average of vehicle-only wells"}
{"smiles": "Nc1cc(-c2ccccc2)nn1S(=O)(=O)c1ccc(Br)cc1", "fold change": 1.63}
{"smiles": "COc1ccc(S(=O)(=O)N2N=C(c3ccc(NS(C)(=O)=O)cc3)CC2c2ccco2)cc1", "note": "(stereo not given)", "fold change": 1.12}
{"smiles": "FC(F)(F)c1cccc(N2CCN(c3ccc4nncn4n3)CC2)c1", "fold change": -1.15}
{"smiles": "COc1cc(OC)c(-c2nc(-c3cccnc3)no2)cc1OC", "fold change": 1.51}
{"smiles": "Cc1cc(C)c2c(=O)n(CC(=O)N3CCOCC3)sc2n1", "fold change": 1.35}
{"smiles": "CC(C)(C)OC(=O)CN1C(=O)c2ccccc2S1(=O)=O", "fold change": 1.98}
{"smiles": "Cc1ccc2nc(N3CCOCC3)c3nncn3c2c1", "fold change": 1.35}
{"smiles": "COC(CNS(=O)(=O)c1cccc2cccnc12)OC", "fold change": -1.06}
{"smiles": "O=C(CSc1nc(-c2ccco2)cc(C(F)(F)F)n1)N1CCSCC1", "fold change": -1.96}
{"smiles": "O=C(CSc1ncnc2ccccc12)NC1CCCCC1", "fold change": 1.03}
{"smiles": "CCC(=O)Nc1nc2nc(C(C)(C)C)cc(=O)n2[nH]1", "fold change": -1.74}
{"smiles": "CCOc1ccc(-n2c(O)c(C3=c4cc(Br)ccc4=NC3=O)[nH]c2=S)cc1", "outcome": "inactive"}
{"smiles": "CCS(=O)(=O)N1N=C(c2ccc(NS(C)(=O)=O)cc2)CC1c1ccccc1", "note": "(stereo not given)", "fold change": 1.35}
{"smiles": "CCOC(=O)C1CCCN(c2c(NCC3COc4ccccc4O3)c(=O)c2=O)C1", "note": "(stereo not given)", "fold change": 1.35}
{"smiles": "COCCn1c(C)cc(C(=O)CSc2nnc3c(C)cc4ccccc4n23)c1C", "fold change": 1.96}
{"smiles": "CN1CCN(C(=O)c2ccc3c(Cl)c4c(nc3c2)CCC4)CC1", "fold change": 1.03}
{"smiles": "Cc1cc(=O)[nH]c(SCC(=O)c2c[nH]c3ccccc23)n1", "outcome": "inactive"}
{"smiles": "CCOC(=O)c1ccc(N2C(=O)c3n[nH]c(-c4ccco4)c3C2c2ccc(C)cc2)cc1", "note": "(stereo not given)", "fold change": "-2.14 (active)"}
{"smiles": "COc1cccc(C2C(C#N)=C(N)Oc3n[nH]c(-c4ccc(Br)cc4)c32)c1OC", "note": "(stereo not given)", "fold change": -1.08}
{"smiles": "O=C1SC(Nc2ccccc2F)C(=O)N1c1ccccc1", "note": "(stereo not given)", "fold change": 1.65}
{"smiles": "c1coc(CSc2nc3ccccc3n3cnnc23)c1", "fold change": 1.16}
{"smiles": "O=C(NCc1ccccc1Cl)c1c(-n2cccc2)sc2c1CCC2", "fold change": -1.05}
{"smiles": "Cc1c(C(=O)N2CC(C)CC(C)C2)sc2ncn(CC(=O)N3CCC(C)CC3)c(=O)c12", "note": "(stereo not given)", "fold change": -1.37}
{"smiles": "COc1ccc2c(c1)/C(=c1/sc3n(c1=O)CN(c1ccc(C)c(Cl)c1)CN=3)C(=O)N2", "fold change": -1.71}
{"smiles": "Cc1cc(=O)n2[nH]c(NC(=O)c3cccs3)nc2n1", "fold change": -1.29}
{"smiles": "O=C(NC1CCCCC1)c1cccc(NC2=NC3CS(=O)(=O)CC3S2)c1", "note": "(stereo not given)", "fold change": -1.15}
{"smiles": "c1ccc2c(c1)OCC(CNc1nnc(Cc3ccncc3)c3ccccc13)O2", "note": "(stereo not given)", "fold change": -1.37}
{"smiles": "CCN1C(=O)/C(=c2\\sc3nc(-c4cccc(C)c4)nn3c2=O)c2cc(Br)ccc21", "fold change": -1.02}
{"smiles": "CC(C)CC(NS(=O)(=O)c1ccc2c(c1)oc(=O)n2C)C(=O)N1CCn2c1nc1ccccc12", "note": "(stereo not given)", "fold change": -1.61}
{"smiles": "Cn1c(=O)c2c(SCC(=O)N3CCCc4ccccc43)nc(-c3ccco3)nc2n(C)c1=O", "fold change": 1.45}
{"smiles": "CCOC(=O)C1=C(CS(=O)(=O)c2ccccc2)NC(=O)NC1c1ccccc1", "note": "(stereo not given)", "fold change": 1.91}
{"smiles": "CCOC(=O)C1=C(CS(=O)(=O)c2ccc(Cl)cc2)NC(=O)NC1c1ccc(F)cc1", "note": "(stereo not given)", "fold change": 1.41}
{"smiles": "O=C1Nc2ccccc2N(O)N1c1cc(-c2cccc(Cl)c2)no1", "fold change": 1.45}
{"smiles": "CCOC(=O)C1CCCN(c2c(N3CCN(c4ccc(F)cc4)CC3)c(=O)c2=O)C1", "note": "(stereo not given)", "fold change": -1.2}
{"smiles": "COc1nc(NC(C)(C)C)nc(Oc2ccc(=O)[nH]n2)n1", "fold change": "2 (active)"}
{"smiles": "CCOC(=O)CSc1nnc(-c2c[nH]c3ccccc23)n1CCOC", "outcome": "inactive"}
{"smiles": "O=c1cc(CSc2nnnn2-c2ccccc2)nc2nc[nH]n12", "fold change": "-2.26 (active)"}
{"smiles": "CCOC(=O)C1=C(CS(=O)(=O)c2ccccc2)NC(=O)NC1c1cc(OC)c(OC)cc1OC", "note": "(stereo not given)", "fold change": 1.83}
{"smiles": "CCN(CC)c1ccc2cc(C(=O)O)c(=O)oc2c1", "fold change": 1.12}
{"smiles": "Cc1ccc2nc(NCc3ccc4c(c3)OCO4)c3nncn3c2c1", "fold change": 1.52}
